# Only some compounds are listed: those with a hit (about 1.8% of all), similar ones and a draw of the others.
# Mcl1 Bid PPI: Mcl-1/Bid binding inhibitors, primary screen, biochemical, TR-FRET, 1536-well. inhibition, % at 21.7 µM. Induced myeloid leukemia cell differentiation protein Mcl-1 (Homo sapiens), Q07820. actives 0.97% (n = 220,000). TR-FRET Mcl-1/Bid-Dy647 peptide binding. AID 1021, 2008;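 active = compounds that cut the binding signal by more than half at the single screening dose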;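 also: His-tagged Mcl-1 with europium anti-His antibody binding Bid BH3 peptide; 0% = Mcl-1 plus peptide wells and 100% = peptide-only wells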
# Mcl-1 Bim block: inhibitors of Bim peptide binding to Mcl-1, primary screen, biochemical, bead-based flow cytometry, multiplex; Induced myeloid leukemia cell differentiation protein Mcl-1 (Homo sapiens), Q07820; Bim peptide-Mcl-1 binding; inhibition, % at 10 µM; actives 0.1% (n = 190,000); AID 1009, 2008; in the data active = inhibition above about 40%;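 also: 0% = no compound tracer wells and 100% = peptide blocker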
# NOD2 RIPK2 PPI: NOD2-RIPK2 binding disruptors in cells, primary screen, fluorescence, CHO cells, BLA complementation; CCF4 ratio; actives 0.38% (n = 360,000); inhibition, % at 4.98 µM; AID 624267, 2012; Receptor-interacting serine/threonine-protein kinase 2 (Homo sapiens), O43353; in the data active = inhibition above about 21%;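 also: 0% = vehicle only and 100% = reference blocker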
# Mcl1-Noxa inh: Mcl-1/Noxa binding inhibitors, primary screen, biochemical, TR-FRET, 1536-well; Induced myeloid leukemia cell differentiation protein Mcl-1 (Homo sapiens), Q07820; TR-FRET Mcl-1/Noxa peptide binding, 2 h; inhibition, % at 21.7 µM; actives 1.5% (n = 220,000);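 active = compounds that cut the protein-peptide binding signal by more than 50% relative to plate controls in a single-dose test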;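 also: His-tagged Mcl-1 with rhodamine Noxa BH3 peptide and terbium anti-His antibody; 0% = Mcl-1 plus Noxa peptide wells and 100% = peptide-only wells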
# TLR4 MyD88 comp: inhibitors of TLR4-MyD88 association in cells, primary screen, cell-based, HeLa CL3-4, BLA complementation, FRET ratio; Toll-like receptor 4 (Homo sapiens) + Myeloid differentiation primary response protein …; HeLa CL3-4 TLR4/MyD88 BLA complementation; inhibition, % at 8.4 µM; actives 0.18% (n = 200,000); AID 861, 2007; in the data active = inhibition above about 25%;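 also: 0% = vehicle and 100% = reference inhibitor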
# TLR9-MyD88 block: inhibitors of TLR9-MyD88 association in cells, primary screen, cell-based, CHO, BLA complementation, fluorescence; inhibition, % at 4.98 µM; actives 0.21% (n = 340,000); Toll-like receptor 9 (Homo sapiens) + Myeloid differentiation primary response protein …; CCF4 FRET ratio; AID 504734, 2011;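 active = inhibition above the mean over all tested compounds plus 3 SD, cut at about 21% in these data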;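 also: 0% = DMSO only wells and 100% = clavulanate BLA inhibitor control wells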
# * hit, by the source's call; nt = no result shown.
SMILES,Mcl1 Bid PPI,Mcl-1 Bim block,NOD2 RIPK2 PPI,Mcl1-Noxa inh,TLR4 MyD88 comp,TLR9-MyD88 block
CCC1(CC)NC(=O)N(CC(=O)Nc2sc3c(c2C(N)=O)CCC3)C1=O,-17,0,-9,73*,17,-3
COCCN1CCN(C(=O)c2cc(COc3ccc(F)c(F)c3)on2)CC1,nt,nt,-11,nt,nt,4
Cn1c(=O)c2c(nc(Cc3ccc(N)cc3)n2C)n(C)c1=O,98*,nt,9,12,nt,1
O=C(Cn1c(=O)n(Cc2ccccc2)c(=O)c2ccccc21)NCc1ccco1,-37,3,3,-8,8,0
CCOCCCNC(=O)c1ccc(Cn2c(=S)[nH]c3c([nH]c4ccc(OC)cc43)c2=O)cc1,-27,3,-3,56*,-10,-2
COc1ccc(-c2[nH]c(-c3ccc(C(=O)O)cc3)nc2-c2ccccc2)cc1,-37,0,0,-3,5,-2
CC[C@H](C)NC(=O)c1ccc(Cn2c(=S)[nH]c3c([nH]c4ccc(OC)cc43)c2=O)cc1,27,-14,-1,76*,4,4
O=c1[nH]c2ccccc2nc1C(F)(F)C(F)F,63*,0,-3,12,2,1
Cc1ccc2[nH]c(O)c(N=NC(=O)c3ccc(NS(=O)(=O)c4cccs4)cc3)c2c1,11,nt,-6,71*,nt,-7
Cc1[nH][nH]c(=O)c1C(c1ccc(Cl)cc1)c1c(C)[nH][nH]c1=O,nt,nt,13,nt,nt,10
O=C(Cc1ccc(-c2ccccc2)cc1)NC1CCCC1,-10,45*,13,8,3,7
COC(=O)c1ccc2c(=O)n(CCCCCC(=O)NCc3ccc4c(c3)OCO4)c(=O)[nH]c2c1,56*,4,6,-32,-7,-2
O=[N+]([O-])c1cc(Cl)cc(/C=N/Nc2nc3ccccc3s2)c1O,-15,-1,-9,67*,9,-56
COCCNC(=O)C1(C)CCCN(C(=O)c2ccc(F)c(Cl)c2)C1 (stereo not drawn),nt,nt,-9,nt,nt,nt
CCn1c(O)c(C2=c3ccccc3=NC2=O)c2cc(Br)ccc21,1,0,nt,22,-2,nt
Cc1nc2c(-c3ccc(Cl)cc3)cnn2c(N)c1-c1ccc(F)cc1,nt,nt,-1,nt,nt,7
c1coc(C2=Nc3cccc4cccc(c34)N2)c1,-58,8,-16,33,0,-3
CC(=O)Nc1ccccc1OCC(=O)NC1CCCCC1C (stereo not drawn),nt,nt,-2,nt,nt,8
Cn1cc(Br)c(NS(=O)(=O)c2ccc(Cl)s2)n1,5,nt,-6,-16,nt,2
COC(=O)c1ccc(S(=O)(=O)N2Cc3ccccc3C2)cc1,4,-2,-2,9,-11,1
COCCNC(=O)c1noc2c1CCc1cc(OC)ccc1-2,1,-4,-9,65*,17,-8
COc1cc(/C=N/NC(=O)CCOc2ccccc2C)cc(Br)c1O,-30,-1,-11,67*,8,13
C=CCN1C(=O)/C(=C2/Sc3ccccc3N2CCCS(=O)(=O)O)SC1=S,-10,0,-5,71*,3,-19
CCOC(=O)CCNC(=O)N1CCCC(C(=O)c2cccc(OC(C)C)c2)C1 (stereo not drawn),nt,nt,-15,nt,nt,2
CN1C(=S)N(c2cccnc2)C(=O)/C1=C\c1ccc(N(C)C)cc1,83*,0,-5,-17,-12,-2
SMILES,Mcl1 Bid PPI,Mcl-1 Bim block,NOD2 RIPK2 PPI,Mcl1-Noxa inh,TLR4 MyD88 comp,TLR9-MyD88 block
CO[C@@H]1CN(C)C(=O)c2cc(NC(=O)NC3CCCCC3)ccc2OC[C@@H](C)N(CC2CCOCC2)C[C@@H]1C,nt,nt,-19,nt,nt,nt
COc1cc(NC(=O)c2cc3ccccc3cc2O)c(OC)cc1Cl,-32,nt,18,61*,nt,6
CN(C)c1ccc(NC(=O)c2ccc(COc3cccc(Cl)c3)o2)cc1,-12,0,4,85*,-3,-2
Nc1c(C(=O)c2ccccc2O)cnn1-c1ccc(S(=O)(=O)N2CCOCC2)cc1[N+](=O)[O-],8,0,nt,16,9,nt
O=C(O)COc1ccccc1C(Nc1cccnc1)c1cc(Cl)c2cccnc2c1O (stereo not drawn),78*,-2,8,97*,-2,nt
O=C(NCc1ccco1)c1cc2c(s1)CSC2,-24,-1,nt,79*,2,nt
COC(=O)c1ccc(C#Cc2ccccc2)o1,-16,nt,4,0,nt,-5
C=C(C)C(=O)Nc1cccc(C2=NOC3(C2)C[C@H](C(N)=O)N(C(=O)c2ccccc2)C3)c1 (stereo partly drawn),-70,nt,-13,61*,nt,-8
Oc1ccc(N2CCN(c3nc(-c4cccs4)nc4ccccc34)CC2)cc1,-42,nt,5,94*,nt,-5
Cc1ccc2cc3c(N)c(C(=O)Nc4c(C)[nH]c(=O)[nH]c4=O)sc3nc2c1,-32,-2,-7,66*,3,-2
CCOC(=O)C1=C(C)N(C)C(=O)NC1c1cc2c(cc1[N+](=O)[O-])OCO2 (stereo not drawn),8,1,-1,51*,-4,0
O=C(N/N=C/c1ccncc1)c1ccc(-n2cccc2)cc1,-11,-2,-20,59*,0,11
CC1=Nc2cccc3cccc(c23)N1,-21,-3,-15,93*,-6,-5
Cc1cc(C)c2c(=O)n(CC(=O)NC3CCCC3)sc2n1,-145,nt,-8,21,nt,3
COc1ccc(-c2nc3ccccc3c(=O)n2CC(C)C)cc1,nt,nt,1,nt,nt,5
O=C(CN1C(=O)COc2ccccc21)N(Cc1ccc2c(c1)OCO2)CC1CCCO1 (stereo not drawn),100*,-4,-2,-3,-4,4
NC(=O)COC(=O)/C=C/c1cccc(Br)c1,-5,0,-14,9,-5,-1
O=C1COc2ccccc2N1Cc1ccc(Cl)cc1,nt,nt,-6,nt,nt,9
CCCC(=O)N1CCC1(C)C(=O)Nc1ccc2scnc2c1 (stereo not drawn),nt,nt,3,nt,nt,nt
Cc1ccc(/C=C/C(=O)NCc2ccc(S(N)(=O)=O)cc2)o1,-41,-5,-2,53*,-11,6
CC1CCCCC1NC(=O)CC1Oc2ccccc2NC1=O (stereo not drawn),52*,nt,-10,-16,-7,-6
COc1cc(C=O)cc(OC)c1OS(=O)(=O)c1ccc(NC(C)=O)cc1,21,0,9,52*,-12,6
